Experimental data published in PubChem BioAssay.
Active and inactive are the calls of the source. Unless noted, no stated cut-off is given here; in the data, active means inhibition above about 80%; inactive means the rest. Non-standard residues stand in square brackets, D forms with d. Residues, ends and D or L forms follow the SMILES beside them. Dolaproine = CO[C@@H]([C@@H]1CCCN1)[C@@H](C)C(=O)O; Dil = CC[C@H](C)[C@H](NC)[C@@H](CC(=O)O)OC; NMeV = CN[C@H](C(=O)O)C(C)C

Key:
[1] = galactose survival enhancers in mitochondrial complex I cybrids – cell-based, galactose medium, ATP luminescence, primary screen (AID 1645843;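 active means z-score of at least 1.8 in each of two replicates, scored against plate mean and spread of sample wells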;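 further: positive z means more ATP and so rescue of galactose-driven cybrid death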); conditions: complex I mutant cybrid cells, 72 h, stronger effect = higher value
[2] = growth inhibition, single agent or in combination, cell-based, chromothripsis tumors, cisplatin or BGB combos (AID 1671449); conditions: LFS_MB_P medulloblastoma cells;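 further: cells exposed for 96 hours; 0% = vehicle DMSO and 100% = killing by high DMSO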
[3] = growth inhibition, single agent and combos, cell-based, chromothripsis tumors, cisplatin or BGB combos (AID 1671450); conditions: HDN33 neuroblastoma cells, stronger effect = higher value;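 further: cells exposed to compound for four days; 0% = vehicle DMSO and 100% = cell killing by high DMSO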
[4] = growth inhibition, single agents and combos, ICB984, cell-based, cisplatin or BGB combos, synergistic combos for chromothripsis tumors (AID 1671451; call rule not given here;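 further: cells exposed for 96 hours before readout; 0% = vehicle DMSO and 100% = killing by high DMSO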); conditions: ICB984 medulloblastoma cells, drug combinations, stronger effect = higher value
[5] = growth inhibition, single agents and combos, LFS_MB_1R, cell-based, cisplatin or BGB combos, synergistic combos for chromothripsis tumors (AID 1671452); conditions: LFS_MB_1R medulloblastoma cells, stronger effect = higher value;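 further: cells exposed for 96 hours before readout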
[6] = growth inhibition, single agents and combos, HTB85, cell-based, BGB or cisplatin IC20 combos, synergistic combos for chromothripsis tumors (AID 1671453); conditions: HTB85 osteosarcoma cells, drug combinations, stronger effect = higher value;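 further: cells exposed for 96 hours before readout; 0% = vehicle DMSO and 100% = high DMSO killing control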
[7] = growth inhibition, single agents and combos, CRL2098, cell-based, BGB or cisplatin IC20 combos, synergistic combos for chromothripsis tumors (AID 1671454); conditions: CRL2098 osteosarcoma cells, drug combinations, stronger effect = higher value;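 further: cells exposed for 96 h before readout; 0% = vehicle DMSO and 100% = killing by high DMSO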
[8] = growth inhibition, single agents and combos, HD-MB03, cell-based, BGB or cisplatin IC20 combos, synergistic combos for chromothripsis tumors (AID 1671455; in the data active means inhibition above about 83%;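 further: 0% = vehicle DMSO and 100% = high DMSO as cytotoxic control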); conditions: HD-MB03 medulloblastoma cells, stronger effect = higher value
[9] = growth inhibition, single agents and combos, UWB1.289, cell-based, BGB or cisplatin combos, synergistic combos for chromothripsis tumors (AID 1671456); conditions: UWB1.289 ovarian carcinoma cells, stronger effect = higher value;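 further: cells exposed to compound for four days; 0% = vehicle DMSO and 100% = killing by high DMSO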
[10] = growth inhibition, single agents and combos, LFS_MB_2R, cell-based, cisplatin combos, synergistic combos for chromothripsis tumors (AID 1671457); conditions: LFS_MB_2R medulloblastoma cells, stronger effect = higher value;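 further: cells exposed to compound for four days before readout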
[11] = growth inhibition, MDA-MB-436, cell-based, BGB or cisplatin combos, synergistic combos for chromothripsis tumors (AID 1671458; call rule not given here;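 further: cells exposed for 96 hours; 0% = vehicle DMSO and 100% = killing by high DMSO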); conditions: MDA-MB-436 breast carcinoma growth inhibition, drug combinations, stronger effect = higher value
[12] = UWB1.289_BRCA1 ovarian cancer growth, cell-based, BGB or cisplatin combinations (AID 1671459); conditions: UWB1.289 BRCA1 ovarian carcinoma, drug combinations, stronger effect = higher value
[13] = drug combination toxicity in non-malignant astrocytes – cell-based, BGB or cisplatin IC20 combos, cytotoxicity control for chromothriptic childhood tumor combination screen (AID 1671460); conditions: Human astrocytes, viability inhibition, drug combinations, at 0.5 µM, stronger effect = higher value;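 further: cells exposed to compounds for 96 hours before viability readout; 0% = vehicle and 100% = killing control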
[14] = BT084 cell growth, single and combined drugs, ICGC_MB145, cisplatin and BGB IC40 combos (AID 1671461); conditions: BT084 medulloblastoma cells, drug combinations, stronger effect = higher value;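 further: cells exposed to drugs for 96 hours; 0% = vehicle DMSO and 100% = high DMSO full killing control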
[15] = RCMB18 cell growth, single agent and combined, cisplatin and BGB IC40 combos (AID 1671462); conditions: RCMB18 medulloblastoma cells, stronger effect = higher value;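 further: cells exposed to compound for four days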
[16] = CRL1545 cell growth, single agent and combined, cisplatin and BGB IC20 combos (AID 1671464); conditions: CRL1545 osteosarcoma cells, stronger effect = higher value;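 further: cells exposed to compound for 96 hours before readout; 0% = vehicle DMSO and 100% = high DMSO killing control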
[17] = measured here: combination with BGB IC40, at 0.05 µM
[18] = measured here: with BGB IC20 combination, at 0.5 µM
[19] = measured here: with cisplatin IC20 combination, at 0.5 µM
[20] = measured here: combination with cisplatin, at 0.5 µM
[21] = measured here: combination with cisplatin, at 5 µM

Cc1cccc2c(C(=O)N(C)C(C)C)cc(-c3cnc(C(C)(C)C)nc3)nc12
z-score [1]: 2.35 (active)

O=C(C1CCCCCC1)N1CCC(Cn2cc(CCCO)nn2)CC1
z-score [1]: -0.325 (inactive)

CCCc1cn(CC2CCN(C(=O)[C@@H](N)[C@@H](C)CC)CC2)nn1
z-score [1]: -0.24 (inactive)

CC[C@H](C)[C@@H]([C@@H](CC(=O)N1CCC[C@H]1[C@H](OC)[C@@H](C)C(=O)N[C@@H](Cc1ccccc1)C(=O)O)OC)N(C)C(=O)[C@@H](NC(=O)[C@@H](NC)C(C)C)C(C)C (H-[NMeV]V[Dil][Dolaproine]F-OH)
inhibition ([2]; at 0.5 µM, stronger effect = higher value): -34.4% (inactive)
inhibition ([2]; measured here: combination with BGB IC20, at 0.005 µM): -15%
inhibition ([2]; measured here: combination with BGB IC40, at 0.005 µM): -52.5%
inhibition [2, 17]: -31.6%
inhibition ([2]; measured here: combination with cisplatin, at 0.5 µM, stronger effect = higher value): -31.7%
inhibition ([2]; measured here: combination with cisplatin, at 5 µM, stronger effect = higher value): 13.5%
inhibition ([3]; BGB combo, at 5 µM): 68.3%
inhibition ([3]; at 0.5 µM): 71.4% (inactive)
inhibition ([3]; cisplatin combo, at 5 µM): 69.6%
inhibition [3, 18]: 62.6%
inhibition [3, 19]: 60.4%
inhibition ([3]; single agent, at 5 µM): 96.5%
inhibition ([4]; BGB IC20 combo, at 0.005 µM): -18.1%
inhibition ([4]; BGB IC40 combo, at 0.005 µM): -4.8%
inhibition ([4]; BGB IC40 combo, at 0.05 µM): 21.2%
inhibition ([4]; at 0.5 µM): -6.87% (inactive)
inhibition ([4]; cisplatin combo, at 0.05 µM): 17.4%
inhibition ([4]; cisplatin combo, at 0.5 µM): -3.43%
inhibition ([4]; cisplatin combo, at 5 µM): -11.7%
inhibition ([4]; measured here: 5 uM single agent, at 5 µM): -7.94%
inhibition ([5]; at 0.5 µM): -16.4% (inactive)
inhibition [5, 17]: -34.7%
inhibition [5, 20]: -7.82%
inhibition [5, 21]: 15.8%
inhibition ([6]; at 0.5 µM): 55.8% (inactive)
inhibition ([6]; measured here: with BGB IC20, at 0.5 µM): 69.6%
inhibition ([6]; measured here: with BGB IC20, at 5 µM): 59.7%
inhibition ([6]; measured here: with cisplatin IC20, at 0.5 µM): 20.4%
inhibition ([6]; measured here: with cisplatin IC20, at 5 µM): 67.1%
inhibition ([6]; single agent, at 5 µM): 86.4%
inhibition ([7]; at 0.5 µM): 35% (inactive)
inhibition ([7]; measured here: combination with BGB at IC20, at 0.5 µM): 36.6%
inhibition ([7]; measured here: combination with cisplatin at IC20, at 0.5 µM): 9.03%
inhibition ([8]; at 0.5 µM): 43.8% (inactive)
inhibition ([8]; measured here: combo with BGB at IC20, at 0.5 µM): 44.1%
inhibition ([8]; measured here: combo with cisplatin at IC20, at 0.5 µM): 39.9%
inhibition ([9]; at 0.5 µM): 20.2% (inactive)
inhibition ([9]; measured here: inhibition with BGB combination, at 0.05 µM): -13%
inhibition ([9]; measured here: inhibition with cisplatin combination, at 0.05 µM): -3.2%
inhibition ([10]; at 0.5 µM): -9.71% (inactive)
inhibition [10, 20]: -31.2%
inhibition [10, 21]: -10.7%
inhibition ([11]; at 0.5 µM): 50.1% (inactive)
inhibition ([11]; measured here: BGB combination, at 0.5 µM): 39.8%
inhibition ([11]; measured here: BGB combination, at 5 µM): 58%
inhibition ([11]; measured here: cisplatin combination, at 0.5 µM): 45.4%
inhibition ([11]; measured here: cisplatin combination, at 5 µM): 73.6%
inhibition ([12]; BGB combination, concentration series, at 5 µM): 49.3%
inhibition ([12]; at 0.5 µM): 26.4% (inactive)
inhibition ([12]; cisplatin combination, concentration series, at 5 µM): 53.2%
inhibition [13]: 31.9% (inactive)
inhibition ([13]; measured here: combo with BGB IC20): 39.5%
inhibition ([13]; measured here: combo with cisplatin IC20): 19.9%
inhibition ([14]; at 0.5 µM): 7.92% (inactive)
inhibition ([14]; cisplatin combination, at 0.5 µM): -4.86%
inhibition ([14]; cisplatin combination, at 5 µM): -10.9%
inhibition ([14]; measured here: BGB IC40 combination 0.05 uM, at 0.05 µM): -19.9%
inhibition ([14]; single agent, at 5 µM): 67.2%
inhibition ([15]; at 0.5 µM): -11.8% (inactive)
inhibition ([15]; cisplatin combo, at 5 µM): 17%
inhibition ([15]; measured here: BGB IC40 combination, at 0.05 µM): -3.82%
inhibition [15, 20]: -17.8%
inhibition ([15]; single agent, at 5 µM): 17.3%
inhibition ([16]; at 0.5 µM): 42.9% (inactive)
inhibition [16, 18]: 47.9%
inhibition [16, 19]: 39.4%
inhibition ([16]; single agent, at 0.05 µM): -9.33%
inhibition ([16]; single agent, at 5 µM): 84.4%
